# Test results published in ChEMBL document CHEMBL3988442, “University of Dundee, Small-Polar-MMV Screening Library” (2021).
# Target: AMP-activated protein kinase, AMPK (Homo sapiens) (UniProt P54646+O43741+P54619+Q9UGJ0+Q9Y478+Q13131+Q9UGI9)
# Assay: AMP-dependent Kinase enzyme assay. An in vitro enzyme assay that detects ADP turnover that is directly proportional to AMPK activity. This uses naive AMPK that is activated during the assay with MK-8722
# Format: functional
# Design: scale not given: direction of the effect not stated beside the values
# Details: 30 µM
row,Compound,Percent Effect [%]
1,NC1(c2nc(C(F)(F)F)cc(=O)[nH]2)CCCC1,-4.13
2,COc1ccc(NC(=O)CCN2CC=C(c3cnn(C)c3)CC2)cc1Cl,12.5
3,Cc1[nH]c(=O)[nH]c(=O)c1CC(=O)N1CCCN(CC2CC2)C(C(C)C)C1 (stereo not drawn),3.13
4,CC(C)(C)c1cc(=O)[nH]c(C2(N)CCCC2)n1,3.52
5,COc1ccc(CC(C)Nc2cccc(F)c2)cc1 (stereo not drawn),4.95

# Target: T1, Arginase-2, mitochondrial (Homo sapiens) (UniProt P78540)
# T1 sequence (whole entry): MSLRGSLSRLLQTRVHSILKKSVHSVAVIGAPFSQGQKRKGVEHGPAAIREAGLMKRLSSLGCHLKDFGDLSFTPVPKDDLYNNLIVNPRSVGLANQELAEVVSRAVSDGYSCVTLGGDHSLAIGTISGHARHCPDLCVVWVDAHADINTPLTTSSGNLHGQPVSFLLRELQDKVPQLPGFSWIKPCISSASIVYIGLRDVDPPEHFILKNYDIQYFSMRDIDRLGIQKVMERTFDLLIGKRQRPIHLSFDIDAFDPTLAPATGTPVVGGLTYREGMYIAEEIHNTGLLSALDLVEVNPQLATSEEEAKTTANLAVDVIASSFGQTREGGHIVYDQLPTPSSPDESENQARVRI
# Assay: in vitro enzyme assay to detect the production of urea directly proportional to the activity of Arginase II; also: in the data most compounds retested in dose-response had high values
# Format: functional
# Design: scale not given: direction of the effect not stated beside the values
# Details: 30 µM
row,Compound,Percent Effect [%]
1,O=C1CSC(c2ccncc2)c2c(n(C3CCOCC3)[nH]c2=O)N1 (stereo not drawn),9.19
2,O=C1CSC(c2cccnc2)c2c(n(C3CCOCC3)[nH]c2=O)N1 (stereo not drawn),7.03
3,c1ccc(O[C@H]2CO[C@@]3(CCCN(Cc4nccs4)C3)C2)nc1,-0.54
4,CSc1ccc(C2SCC(=O)Nc3c2c(=O)[nH]n3C2CCOCC2)cc1 (stereo not drawn),8.11
5,CN(Cc1cncnc1)[C@H]1CN(Cc2ccco2)[C@@H]2CCCO[C@@H]21,4.87
6,Cn1cc(C2SCC(=O)Nc3c2c(=O)[nH]n3C2CCOCC2)cn1 (stereo not drawn),0.54
7,Cc1nc(NCC2CC2)nc2c1COCC21CCNC1 (stereo not drawn),8.11
8,c1ccc(O[C@@H]2CO[C@@]3(CCCN(CC4CCOCC4)C3)C2)nc1,8.11
9,O=C1CSC(c2ccc(O)cc2)c2c(n(C3CCOCC3)[nH]c2=O)N1 (stereo not drawn),11.3
10,O=C1CSC(c2ccc(F)c(Cl)c2)c2c(n(C3CCOCC3)[nH]c2=O)N1 (stereo not drawn),-0.54
11,O=C1CSC(c2ccc(Cl)cc2Cl)c2c(n(C3CCOCC3)[nH]c2=O)N1 (stereo not drawn),8.11
12,O=C1CSC(c2ccsc2)c2c(n(C3CCCC3)[nH]c2=O)N1 (stereo not drawn),4.87
13,c1ccc(CN2CCC3(CC2)CCN(Cc2cccnc2)C3)nc1,8.11
